CFTR F508del cor: CFTR F508del correction in bronchial cells; CFBE cells, YFP halide quenching; stimulated with forskolin plus potentiator P3; % fluorescence drop versus neutral controls; activity (quench increase), % at 7.58 µM; 0.36% of 350,000 active;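 active = mean added fluorescence quench of at least 8% versus neutral control, with both replicates also reaching 8%; inconclusive = only one of the mean or replicate conditions met; inactive = mean below 8% and not both replicates reaching 8%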;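 note: cells transiently co-express mutant CFTR-F508del with the halide-sensitive YFP; corrector assay measuring rescue of mutant channel to the surface after 24 h compound exposure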
LGR2 antag: inhibitors of bursicon-induced Drosophila LGR2 receptor cAMP signaling. HEK293 LGR2, CRE-luciferase, bursicon-stimulated, 4 h. inhibition, % at 9.99 µM. 0.35% of 380,000 active;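 active = drop in luminescence signal, shown as inhibition above about 50% in the replicate tests, limit read from the data, passing the limit was not always enough; inconclusive = probably only some replicates passing the limit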;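 note: agonist challenge used bursicon conditioned medium at about half maximal strength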
PAX8 reporter: lowers PAX8-driven luciferase in RMG-I cells. RMG-I TPO-luciferase reporter, SteadyGlo, 24 h. inhibition, % at 12.6 µM. 1.2% of 360,000 active. AID 652154;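 active = mean replicate inhibition at least 60% with every replicate also reaching 60%; inconclusive = only one of the two criteria is met; inactive = mean below 60% and not all replicates reaching 60%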;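 note: luciferase light reporting Pax8 driven TPO promoter activity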
EWS-Fli inh: EWS/Fli transcriptional activity inhibition; 0.67% of 350,000 active; A673 NR0B1-luciferase reporter, viability-normalised; inhibition, % at 12.6 µM; AID 651661;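 active = mean inhibition of at least 50% after viability correction, with every replicate also passing that limit; inconclusive = mean reaches 50% but only one of two replicates passes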;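 note: firefly luciferase signal divided by Alamar Blue viability fluorescence both relative to DMSO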
Of the large screens only hits and unclear results are named; the others gave an inactive call; ! = a repeat was not active. Shown are actives, neighbours in structure and some others; about 1.8% of the full set was active somewhere.

C[C@H](CO)N1C[C@H](C)[C@H](CN(C)Cc2ccccc2)Oc2ccc(NC(=O)C3CCCCC3)cc2CC1=O	none
C[C@@H]1CN([C@H](C)CO)S(=O)(=O)c2ccc(C#Cc3ccc(F)cc3)cc2O[C@H]1CN(C)C(=O)NC1CCCCC1	PAX8 reporter 98
C[C@H]1CN([C@@H](C)CO)C(=O)Cc2cc(NC(=O)Nc3ccc4c(c3)OCO4)ccc2O[C@H]1CN(C)CC1CCCCC1	none
Cc1ccc(S(=O)(=O)Nc2cccc3c2O[C@@H](CN(C)CC2CC2)[C@@H](C)CN([C@H](C)CO)C3=O)cc1	none
O=C(Nc1ccc(-c2nc3cccnc3s2)cc1)C1CCCO1 (configuration not stated)	LGR2 antag 90, EWS-Fli inh 66
CCN(CC)c1ccc(/C=N/Nc2nc3ccccc3[nH]2)cc1	PAX8 reporter 80.9 (no result: CFTR F508del cor, EWS-Fli inh)
C[C@H](NC(=O)C[C@@H]1C=C[C@H](NS(=O)(=O)c2cccc(F)c2)[C@H](CO)O1)c1ccccc1	none
O=C1C(=O)N(CCN2CCOCC2)C(c2cccc(Cl)c2)/C1=C(\O)c1ccc2c(c1)OCCO2 (configuration not stated)	none (no result: EWS-Fli inh)
CCN1CCN(Cc2ccc(NC(=O)c3cccc(-c4ccc5nc(NC(=O)C6CC6)sc5n4)c3)cc2C(F)(F)F)CC1	LGR2 antag 76.3, PAX8 reporter 80.2
CN(c1ccccc1)c1ccc(/C=C/[N+](=O)[O-])cc1	LGR2 antag 102.1, EWS-Fli inh 64.2
C[C@@H]1CCCCO[C@@H](CN(C)Cc2ccc(C(F)(F)F)cc2)[C@@H](C)CN([C@@H](C)CO)C(=O)c2cc(NC(=O)Nc3ccc4c(c3)OCO4)ccc2O1	none
CCOc1ccc(NS(=O)(=O)c2cc(NC(=O)CCNC(=O)c3ccco3)ccc2OC)cc1	CFTR F508del cor 31.9
C[C@@H]1CN([C@H](C)CO)C(=O)c2cc(NC(=O)Cc3ccccc3)ccc2O[C@@H](C)CCCCO[C@@H]1CN(C)Cc1ccc(Cl)c(Cl)c1	none
Cc1ccc(C(=O)Nc2ncc([N+](=O)[O-])s2)cc1	PAX8 reporter 87, EWS-Fli inh 76 (no result: LGR2 antag)
O=C(O)c1ccc(Nc2cc(Cl)c3nonc3c2[N+](=O)[O-])cc1	none
COc1ccc(/C=N/NC(=O)c2[nH]c3ccc(Br)cc3c2-c2ccccc2)cc1	PAX8 reporter 102.0 (no result: CFTR F508del cor, EWS-Fli inh)
COc1cccc(-c2ccc(C3[C@@H]4CN(Cc5cccc(F)c5)C[C@H]3N4)cc2)c1 (some centres not stated)	PAX8 reporter 75.3!
Cc1ccc(-c2cccc(CN3CCN(C(C)C)C(CCO)C3)c2)o1 (configuration not stated)	CFTR F508del cor 11
C[C@@H]1CN([C@H](C)CO)S(=O)(=O)c2ccc(C#Cc3ccc(F)cc3)cc2O[C@H]1CN(C)C(=O)CN(C)C	EWS-Fli inh 73 (no result: PAX8 reporter)
C[C@H](CO)N1C[C@H](C)[C@H](CN(C)Cc2ccc(Cl)c(Cl)c2)Oc2ccc(NS(=O)(=O)c3cn(C)cn3)cc2CC1=O	EWS-Fli inh 64.7
COc1cccc(CNC(=O)CCc2nnc(C3CCCCC3)o2)c1	none
CCCCOC(=O)CCc1n[nH]c(=O)[nH]c1=O	none (no result: CFTR F508del cor, PAX8 reporter, EWS-Fli inh)
CCOC(=O)Nc1ccc2c(c1)N(C(=O)CCN1CCOCC1)c1ccccc1S2=O (configuration not stated)	PAX8 reporter 106.1 (no result: CFTR F508del cor, LGR2 antag, EWS-Fli inh)
C[C@H]1CCCCO[C@@H](CN(C)Cc2ccc(C(F)(F)F)cc2)[C@@H](C)CN([C@@H](C)CO)C(=O)c2cc(NS(=O)(=O)c3ccccc3)ccc2O1	PAX8 reporter 87
O=C1NC(NS(=O)(=O)c2ccccc2)(C(F)(F)F)C(=O)N1Cc1ccccc1 (configuration not stated)	none (no result: EWS-Fli inh)
C[C@H](CO)N1C[C@H](C)[C@H](CN(C)CC2CCCCC2)Oc2ccc(NC(=O)Nc3ccc(F)cc3)cc2CC1=O	EWS-Fli inh 60.4
CCN1CCN(Cc2ccc(NC(=O)c3ccc(C)c(NC(=O)C(=O)c4c[nH]c5ccccc45)c3)cc2C(F)(F)F)CC1	PAX8 reporter 101.1, EWS-Fli inh 58.5!
COCCNC(=O)C[C@H]1C[C@@H]2c3cc(NC(=O)Nc4ccc(F)cc4)ccc3O[C@@H]2[C@H](CO)O1	none
COc1ccc(CCNC(=O)CCCn2c(=S)[nH]c3ccsc3c2=O)cc1OC	none
C[C@@H]1CCCCO[C@@H](CN(C)Cc2ccc(C(F)(F)F)cc2)[C@H](C)CN([C@@H](C)CO)C(=O)c2cc(NS(=O)(=O)c3cccs3)ccc2O1	PAX8 reporter inconclusive
C[C@@H]1CN([C@@H](C)CO)C(=O)Cc2cc(NC(=O)Cc3ccccc3)ccc2O[C@@H]1CN(C)C(=O)Nc1ccc(C(F)(F)F)cc1	none (no result: PAX8 reporter)
CCCCCn1c(SCC(=O)CC(=O)OCC)nc2cc(C(=O)N3CCC(C(N)=O)CC3)ccc2c1=O	none
C[C@@H]1CCCCO[C@@H](CN(C)Cc2ccc(C(F)(F)F)cc2)[C@H](C)CN([C@H](C)CO)C(=O)c2cc(NS(=O)(=O)c3cccs3)ccc2O1	PAX8 reporter 89
N#C[C@H]1[C@H](c2ccc(C#CC3CCCC3)cc2)[C@H](CO)N1C(=O)Nc1ccc(F)cc1	none
O=c1cc(CS(=O)(=O)c2ccccc2)nc(-c2ccncc2)[nH]1	none (no result: LGR2 antag)
C[C@H](CO)N1C[C@H](C)[C@H](CN(C)C(=O)NC2CCCCC2)Oc2cc(C#Cc3ccc(F)cc3)ccc2S1(=O)=O	CFTR F508del cor 8.2, PAX8 reporter 91
COc1ccc(-c2cn3cc(C)ccc3n2)cc1F	LGR2 antag 90.2
C[C@H]1CN([C@@H](C)CO)C(=O)c2cc(-c3cccc(C#N)c3)cnc2O[C@H]1CN(C)C(=O)C1CCCCC1	none
CC1(C)CC(N2CCN(Cc3ccccc3)CC2)=CC(=[N+]2CCCCC2)C1	PAX8 reporter 69.2
CCN(C(=O)COC(=O)c1cccc2ccccc12)c1c(N)n(Cc2ccccc2)c(=O)[nH]c1=O	CFTR F508del cor 18.1
C[C@@H]1CCCCO[C@@H](CN(C)Cc2ccc(C(F)(F)F)cc2)[C@@H](C)CN([C@H](C)CO)C(=O)c2cc(NS(=O)(=O)c3cccs3)ccc2O1	none
C[C@H](CO)N1C[C@H](C)[C@@H](CN(C)Cc2ccc(C(=O)Nc3ccccc3N)cc2)Oc2ccc(N(C)C)cc2C1=O	EWS-Fli inh inconclusive
CC(C)COCc1ccc(O)c2ncccc12	PAX8 reporter 72
COc1cccc(-c2ccc3c(c2)O[C@@H](CN(C)C(=O)C2CC2)[C@@H](C)CN([C@@H](C)CO)S3(=O)=O)c1	none (no result: PAX8 reporter)
O=C(Nc1ccccc1)N1C[C@@H]2N[C@H](C1)C2c1ccc(-c2ccccc2)cc1 (some centres not stated)	none
Cc1cnc(NC(=O)c2ccc3c(c2)OCCO3)s1	CFTR F508del cor 9.0, LGR2 antag 96, PAX8 reporter 99, EWS-Fli inh 77
CCN1CCN(Cc2ccc(NC(=O)c3cc(NC(=O)C(=O)c4c[nH]c5ccccc45)cc(OC)c3)cc2C(F)(F)F)CC1	PAX8 reporter 95.2, EWS-Fli inh 54.2
CC1C(=O)Nc2ccc(S(=O)(=O)N3CCN(c4cccc(C(F)(F)F)c4)CC3)cc2NC1=O (configuration not stated)	PAX8 reporter 68 (no result: EWS-Fli inh)
Fc1ccc(NC(=S)NNc2ncc(C(F)(F)F)cc2Cl)c(F)c1	PAX8 reporter 85
Cc1ccc(S(=O)(=O)N(C)C[C@H]2OCCCC[C@@H](C)Oc3ccc(NS(=O)(=O)c4ccc(F)cc4)cc3C(=O)N([C@H](C)CO)C[C@H]2C)cc1	none
CC1=CC2C(C(O)CC3(C)C2CC(C)C32OCOC23COCO3)C2(C)C/C(=C\O)C(=O)C=C12 (configuration not stated)	LGR2 antag 79.9 (no result: PAX8 reporter)
O=C(Nc1cc(S(=O)(=O)N2CCOCC2)ccc1N1CCOCC1)c1ccc([N+](=O)[O-])s1	none

Source: PubChem BioAssay (Broad Institute)
